From PubChem BioAssay come the findings set out here.

A number with no mark means an inactive call. How the calls were made is not given here.

The assay concerns Aerobactin synthetase IucA (Klebsiella pneumoniae hvKP1). Kind of assay: Biochemical IucA enzyme inhibition primary screen of the Spectrum library (AID 1346200).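 Further: 100% = wells without compound and 0% = wells lacking enzyme.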 The conditions noted are these: malachite green pyrophosphate, A620, at 8 µM, hits give low values.

Take `O=c1cc(-c2ccc(O)cc2)oc2cc(O)ccc12`: the activity remaining is 102%. The figure for `CC(=O)NCCCCCC(=O)O` is 124%; for `Nc1nc2c(c(=O)[nH]1)N(C=O)C(CNc1ccc(C(=O)N[C@@H](CCC(=O)O)C(=O)O)cc1)CN2` (stereo not given in full) it is 104%. Then `COc1ccc(OC)c(C(O)CNC(=O)CN)c1` (stereo not given), with 99.4%; and `CCCC(=O)Nc1ncnc2c1ncn2C1O[C@@H]2COP(=O)(O)O[C@H]2[C@H]1OC(=O)CCC` (stereo not given in full), with 107%. Then `COc1ccc2ccc(=O)oc2c1`, with 114%; and `CC(=O)N1CCCC1C(=O)O` (stereo not given), with 106%; and `C[C@H]1[C@H]2CCC3C4CC=C5C[C@@H](N(C)C)CC[C@]5(C)C4CC[C@@]32CN1C` (stereo not given in full), with 119%. For the compound `C=C(NC(=O)C(=C)NC(=O)c1csc(C2=NC3c4csc(n4)C4NC(=O)c5csc(n5)C(C(C)(O)C(C)O)NC(=O)C5CSC(=N5)C(=CC)NC(=O)C(C(C)O)NC(=O)c5csc(n5)C3(CC2)NC(=O)C(C)NC(=O)C(=C)NC(=O)C(C)NC(=O)C(C(C)CC)NC2C=Cc3c(C(C)O)cc(nc3C2O)C(=O)OC4C)n1)C(N)=O` (stereo not given), the activity remaining was 121%. As for `CC(=O)OC[C@@]1(O)C[C@@]23CCC4c5ccoc5CC[C@]4(C)C2CC[C@@H]1C3` (stereo not given in full), the activity remaining is 119%. Regarding `CON`, the activity remaining is 103%.

For the compound `CCn1cc(C(=O)O)c(=O)c2cnc(N3CCNCC3)nc21`, the activity remaining is 101%. Turning to `COc1ccc(C(=O)/C=C/c2ccccc2)cc1`, the activity remaining was 106%.

Take `CC[C@]12CCCN3CCc4c(n(c5ccccc45)C(=O)C1)[C@@H]32`: the activity remaining was 101%. Then `OC1=Cc2c(O)cc(O)cc2OC1(O)c1ccc(O)c(O)c1` (stereo not given), with 81.3%; and `Nc1nc2ncc(=O)[nH]c2c(=O)[nH]1`, with 121%; and `O=C(OOC(=O)c1ccccc1)c1ccccc1`, with 113%. The figure for `N[C@@H]1[C@@H](O)[C@H](O)[C@@H](CO)O[C@H]1O` is 80.8%; for `Cc1cc(C2CCCCC2)n(O)c(=O)c1` it is 95.7%; for `O=C1C=CC(=C(c2ccc(O)cc2)c2ccc(O)cc2)C=C1` it is 105%.

Consider `O=C1C=CC2=C3c4cc(O)c(O)cc4CC3(O)COC2=C1O` (stereo not given), for which the activity remaining was 94.5%. For `COc1ccc2c(c1)OC[C@@H](Cc1ccc(OC)c(OC)c1)[C@H]2O`, the activity remaining was 109%. Then `CC(C)(O)[C@@H]1Cc2cc3ccc(=O)oc3cc2O1`, with 113%; and `Oc1c(Br)cc(Br)c2cccnc12`, with 113%; and `NC1=NCCN1CC(=O)O`, with 112%. Then `C=CC(N)CCC(=O)O` (stereo not given), with 119%. Turning to `COc1ccc(-c2coc3cc(O)ccc3c2=O)c(O)c1O`, the activity remaining is 114%. The figure for `NC(=O)NC1NC(=O)NC1=O` (stereo not given) is 113%; for `CC1NC(=O)NC1=O` (stereo not given) it is 97.3%. As to `CC1(C)C2CC[C@]3(C)C(C(=O)C=C4[C@H]5C[C@@](C)(C(=O)O)CC[C@]5(C)CC[C@]43C)[C@@]2(C)CC[C@@H]1O` (stereo not given in full), the activity remaining was 109%. Then `CC(=O)OC/C=C(C)/C=C/C=C(C)/C=C/C1=C(C)CCCC1(C)C`, with 92.2%. As to `CCCCC(=O)N(Cc1ccc(-c2ccccc2-c2nn[nH]n2)cc1)[C@H](C(=O)O)C(C)C`, the activity remaining was 121%.

Regarding `CC(C)CCCC(C)C1CCC2C3=CC[C@H]4C[C@@H](O)CC[C@]4(C)C3CC[C@@]21C` (stereo not given in full), the activity remaining was 114%. With `Nc1ccc(N=Nc2ccccc2)c(N)n1`, the activity remaining was 112%. Then `CC1(C)CC[C@@]2(C(=O)O)C(C1)C1=CCC3[C@@]4(C)CC[C@H](O)C(C)(C)C4CC[C@@]3(C)[C@]1(C)C[C@@H]2O` (stereo not given in full), with 99.8%; and `OC(c1cc(C(F)(F)F)nc2c(C(F)(F)F)cccc12)C1CCCCN1` (stereo not given), with 120%; and `Nc1ccc(S(=O)(=O)Nc2nccs2)cc1`, with 101%. The figure for `C=C(C)[C@@H]1CC[C@]2(CO)CC[C@]3(C)[C@H](CCC4[C@@]5(C)CC[C@H](O)C(C)(C)C5CC[C@]43C)C12` (stereo not given in full) is 93.4%; for `COc1ccc(-c2cc(=O)c3c(O)cc(OC)c(OC)c3o2)c(OC)c1` it is 94.3%. On to `O=C(O)CCCc1ccccc1`, for which the activity remaining is 111%.

For `O=C(O)c1ccccc1OP(=O)(O)O`, the activity remaining is 116%. The figure for `O=C(O)c1cc(O)c(O)c(O)c1` is 117%; for `Oc1c(I)cc(I)c2cccnc12` it is 102%; for `Nc1c(Br)cc(Br)cc1CNC1CCC(O)CC1` (stereo not given) it is 93.2%. Then `O=c1cc(-c2ccccc2)oc2cc(O)c(O)c(O)c12`, with 122%; and `CN(C(=O)C(Cl)Cl)c1ccc(OC(=O)c2ccco2)cc1`, with 96.4%; and `O=C(NC(Cc1cc(=O)[nH]c2ccccc12)C(=O)O)c1ccc(Cl)cc1` (stereo not given), with 106%. Then `CC(=O)O[C@H]1CC[C@]2(C)C3CC[C@@]4(C)C(CC5O[C@@]6(CCC(C)CO6)[C@@H](C)C54)C3CC[C@@H]2C1` (stereo not given in full), with 84.2%; and `CC12CCC3C(=CCc4cc(O)ccc43)C1CCC2=O` (stereo not given), with 108%; and `CC(=O)O[C@H]1CC[C@@]2(C)C(=CCC3C2CC[C@@]2(C)C3CC[C@@H]2C(C)CCCC(C)C)C1` (stereo not given in full), with 124%. For the compound `CCCCCCc1ccc(O)cc1O`, the activity remaining is 124%. The figure for `CC(C)c1ccc2c(c1)CCC1C(C)(C(N)=O)CCCC21C` (stereo not given) is 103%.

For `O=C(O)C1(O)C[C@@H](O)C(O)[C@H](O)C1` (stereo not given in full), the activity remaining is 89.8%. With `COc1ccc(C(Cl)=C(c2ccc(OC)cc2)c2ccc(OC)cc2)cc1`, the activity remaining was 117%.

With `O=C(Nc1ccccc1)Nc1ccccc1`, the activity remaining is 103%. Turning to `CCCCC(=O)O[C@H]1CCC2C3CCc4cc(O)ccc4C3CC[C@@]21C` (stereo not given in full), the activity remaining was 97.5%. The figure for `CC1=C2[C@](C)(C=CC1=O)C[C@H](O)[C@H]1[C@H](C)C(=O)O[C@]21C` is 107%.

`CCC(=O)OCC(=O)[C@@]1(OC(=O)CC)[C@H](C)CC2C3C([C@@H](O)C[C@@]21C)[C@@]1(C)C=CC(=O)C=C1C[C@H]3Cl` (stereo not given in full): the activity remaining is 106%. As for `C=C[C@@](C)(O)CCC1C(=C)C[C@H](O)C2C(C)(C)CCCC12C` (stereo not given in full), the activity remaining was 123%. The figure for `Cc1cc(O)cc(O)c1C(=O)O` is 113%.
